# Measurements from the supplement of paper PMC4466140.
# What was measured:
# Experiment in all cases: SPOT peptide array binding signal intensity (averaged, normalized) (arbitrary units (background-subtracted, floor 0; scale differs between SH3 domains)); higher = stronger binding of the SH3 domain to the peptide
# AgAbp1 = target: AgAbp1
# Protocol: (§1)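 GST-tagged SH3 domains from S. cerevisiae (Sc), A. gossypii (Ag), C. albicans (Ca) and S. pombe (Sp) were incubated at 10 ug/ml overnight at 4 C on cellulose SPOT membranes carrying 292 synthetic 15-mer peptides mined from the S. cerevisiae proteome (cysteines replaced by serines). Binding was detected with anti-GST antibody, HRP secondary and chemiluminescence, quantified with Genespotter, and reported as normalized spot intensities averaged over biological replicates.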
# AgBbc1 = target: AgBbc1
# Protocol: as §1
# AgBem1-D1 = target: AgBem1-D1
# Protocol: as §1
# AgBzz1-D1 = target: AgBzz1-D1
# Protocol: as §1
# AgBzz1-D2 = target: AgBzz1-D2
# Protocol: as §1
# AgCyk3 = target: AgCyk3
# Protocol: as §1
# AgFus1 = target: AgFus1
# Protocol: as §1
# AgHof1 = target: AgHof1
# Protocol: as §1
# AgHse1 = target: AgHse1
# Protocol: as §1
# AgLsb1 = target: AgLsb1
# Protocol: as §1
# AgLsb4 = target: AgLsb4
# Protocol: as §1
# AgMyo5 = target: AgMyo5
# Protocol: as §1
# AgNbp2 = target: AgNbp2
# Protocol: as §1
# AgRvs167 = target: AgRvs167
# Protocol: as §1
# AgSho1 = target: AgSho1
# Protocol: as §1
# AgSla1-D1-D2 = target: AgSla1-D1-D2
# Protocol: as §1
# AgSla1-D3 = target: AgSla1-D3
# Protocol: as §1
# CaAbp1-D1 = target: CaAbp1-D1
# Protocol: as §1
# CaAbp1-D2 = target: CaAbp1-D2
# Protocol: as §1
# CaBbc1 = target: CaBbc1
# Protocol: as §1
# CaBem1-D1 = target: CaBem1-D1
# Protocol: as §1
# CaBzz1-D1 = target: CaBzz1-D1
# Protocol: as §1
# CaBzz1-D2 = target: CaBzz1-D2
# Protocol: as §1
# CaCyk3 = target: CaCyk3
# Protocol: as §1
# CaFus1 = target: CaFus1
# Protocol: as §1
# CaHof1 = target: CaHof1
# Protocol: as §1
# CaHse1 = target: CaHse1
# Protocol: as §1
# CaLsb1 = target: CaLsb1
# Protocol: as §1
# CaLsb4 = target: CaLsb4
# Protocol: as §1
# CaMyo5 = target: CaMyo5
# Protocol: as §1
binder,measurement,setting,value
KFIPSRPAPKPPSSA,SPOT peptide array binding signal intensity,AgAbp1,1640
same,SPOT peptide array binding signal intensity,AgBbc1,1210
same,SPOT peptide array binding signal intensity,AgBem1-D1,98
same,SPOT peptide array binding signal intensity,AgBzz1-D1,70
same,SPOT peptide array binding signal intensity,AgBzz1-D2,69.5
same,SPOT peptide array binding signal intensity,AgCyk3,≤ 0
same,SPOT peptide array binding signal intensity,AgFus1,≤ 0
same,SPOT peptide array binding signal intensity,AgHof1,26.2
same,SPOT peptide array binding signal intensity,AgHse1,37
same,SPOT peptide array binding signal intensity,AgLsb1,674
same,SPOT peptide array binding signal intensity,AgLsb4,30.5
same,SPOT peptide array binding signal intensity,AgMyo5,1380
same,SPOT peptide array binding signal intensity,AgNbp2,11400
same,SPOT peptide array binding signal intensity,AgRvs167,5.5
same,SPOT peptide array binding signal intensity,AgSho1,≤ 0
same,SPOT peptide array binding signal intensity,AgSla1-D1-D2,51
same,SPOT peptide array binding signal intensity,AgSla1-D3,1
same,SPOT peptide array binding signal intensity,CaAbp1-D1,1850
same,SPOT peptide array binding signal intensity,CaAbp1-D2,1020
same,SPOT peptide array binding signal intensity,CaBbc1,1910
same,SPOT peptide array binding signal intensity,CaBem1-D1,1550
same,SPOT peptide array binding signal intensity,CaBzz1-D1,1780
same,SPOT peptide array binding signal intensity,CaBzz1-D2,1310
same,SPOT peptide array binding signal intensity,CaCyk3,46
same,SPOT peptide array binding signal intensity,CaFus1,75
same,SPOT peptide array binding signal intensity,CaHof1,≤ 0
same,SPOT peptide array binding signal intensity,CaHse1,2.25
same,SPOT peptide array binding signal intensity,CaLsb1,≤ 0
same,SPOT peptide array binding signal intensity,CaLsb4,190
same,SPOT peptide array binding signal intensity,CaMyo5,24
